Many of the other results were omitted from the sample, so the strongest signals are more common in it than they were.
Assays:
Assay in all cases: glycan array binding signal (z-score within array); higher = stronger binding
Conditions in all cases: glycan notation: IUPAC condensed, linker removed
[1] = biological target: Gal3S4S(b1-4)GlcNAc
Outline: (§1)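 Glycan array data were curated from 3228 arrays in the Consortium for Functional Glycomics database and kept only where the protein sequence was available. Glycan names were converted to IUPAC-condensed notation, and columns mapping to the same glycan were averaged. The binding signal is a within-array Z-score, averaged across arrays of the same protein sequence at different concentrations or buffers and across linkers. Negative Z-scores can be read as non-binding.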

[2] = biological target: GalNAc3S(b1-4)GlcNAc3S
Outline: as §1

[3] = biological target: GlcNAc(b1-2)[GlcNAc(b1-4)]Man(a1-3)[GlcNAc(b1-4)][GlcNAc(b1-2)[GlcNAc(b1-6)]Man(a1-6)]Man(b1-4)GlcNAc(b1-4)[Fuc(a1-6)]GlcNAc
Outline: as §1

[4] = biological target: GlcNAc(b1-3)Fuc
Outline: as §1

[5] = biological target: GlcNAc(b1-3)Gal(b1-4)GlcNAc
Outline: as §1

[6] = biological target: GlcNAc(b1-4)GlcNAc
Outline: as §1

[7] = biological target: Kdn(a2-3)Gal(b1-4)[Fuc(a1-3)]GlcNAc
Outline: as §1

[8] = biological target: Man(a1-2)Man(a1-2)Man(a1-6)[Man(a1-3)]Man
Outline: as §1

[9] = biological target: Man(a1-2)Man(a1-3)[Man(a1-2)Man(a1-6)]Man(a1-6)[Man(a1-2)Man(a1-2)Man(a1-3)]Man
Outline: as §1

[10] = biological target: MurNAc(b1-4)GlcNAc
Outline: as §1

[11] = biological target: Neu5Ac(a2-3)Gal(b1-3)GlcNAc(b1-2)Man(a1-3)[Neu5Ac(a2-3)Gal(b1-3)GlcNAc(b1-2)Man(a1-6)]Man(b1-4)GlcNAc(b1-4)GlcNAc
Outline: as §1

[12] = biological target: Neu5Ac(a2-3)Gal(b1-3)GlcNAc(b1-3)GalNAc
Outline: as §1

[13] = biological target: Neu5Ac(a2-3)Gal(b1-3)GlcNAc(b1-4)Gal(b1-4)Glc
Outline: as §1

[14] = biological target: Neu5Ac(a2-3)Gal(b1-3)[Fuc(a1-4)]GlcNAc(b1-3)Gal(b1-3)[Fuc(a1-4)]GlcNAc
Outline: as §1

[15] = biological target: Neu5Ac(a2-3)Gal(b1-4)GlcNAc(b1-3)Gal
Outline: as §1

[16] = biological target: Neu5Ac(a2-3)Gal(b1-4)GlcNAc(b1-6)[Gal(b1-3)]GalNAc
Outline: as §1

[17] = biological target: Neu5Ac(a2-3)Gal(b1-4)[Fuc(a1-3)]GlcNAc(b1-6)[Gal(b1-3)]GalNAc
Outline: as §1

[18] = biological target: Neu5Ac(a2-3)[GalNAc(b1-4)]Gal(b1-4)GlcNAc(b1-3)GalNAc
Outline: as §1

[19] = biological target: Neu5Ac(a2-6)Gal(b1-4)GlcNAc(b1-2)Man(a1-3)[Neu5Ac(a2-3)Gal(b1-4)GlcNAc(b1-2)Man(a1-6)]Man(b1-4)GlcNAc(b1-4)GlcNAc
Outline: as §1

[20] = biological target: Neu5Ac(a2-6)Gal(b1-4)GlcNAc(b1-2)[Neu5Ac(a2-6)Gal(b1-4)GlcNAc(b1-4)]Man(a1-3)[GlcNAc(b1-4)][Neu5Ac(a2-6)Gal(b1-4)GlcNAc(b1-4)Man(a1-6)]Man(b1-4)GlcNAc(b1-4)GlcNAc
Outline: as §1

[21] = biological target: Neu5Ac(a2-6)Gal(b1-4)GlcNAc(b1-2)[Neu5Ac(a2-6)Gal(b1-4)GlcNAc(b1-6)]Man(a1-6)[Neu5Ac(a2-6)Gal(b1-4)GlcNAc(b1-2)Man(a1-3)][GlcNAc(b1-4)]Man(b1-4)GlcNAc(b1-4)GlcNAc
Outline: as §1

[22] = biological target: Neu5Ac(a2-8)Neu5Ac(a2-3)Gal(b1-4)Glc
Outline: as §1

[23] = biological target: Neu5Ac(a2-8)Neu5Ac(a2-8)Neu5Ac(a2-8)Neu5Ac(a2-3)[GalNAc(b1-4)]Gal(b1-4)Glc
Outline: as §1

[24] = biological target: Neu5Ac9Ac(a2-3)Gal(b1-4)GlcNAc
Outline: as §1

B1: DC-Sign (Homo sapiens), Q9NNX6 (protein)
chain: MSDSKEPRLQQLGLLEEEQLRGLGFRQTRGYKSLAGCLGHGPLVLQLLSFTLLAGLLVQVSKVPSSISQEQSRQDAIYQNLTQLKAAVGELSEKSKLQEIYQELTQLKAAVGELPEKSKLQEIYQELTRLKAAVGELPEKSKLQEIYQELTWLKAAVGELPEKSKMQEIYQELTRLKAAVGELPEKSKQQEIYQELTRLKAAVGELPEKSKQQEIYQELTRLKAAVGELPEKSKQQEIYQELTQLKAAVERLCHPCPWEWTFFQGNCYFMSNSQRNWHDSITACKEVGAQLVVIKSAEEQNFLQLQSSRSNRFTWMGLSDLNQEGTWQWVDGSPLLPSFKQYWNRGEPNNVGEEDCAEFSGNGWNDDKCNLAKFWICKKSAASCSRDEEQFLSPAPATPNPPPA
[1]
  glycan array binding signal (z-score): -0.195
[2]
  glycan array binding signal (z-score): -0.101
[3]
  glycan array binding signal (z-score): -0.179
[4]
  glycan array binding signal (z-score): -0.17
[5]
  glycan array binding signal (z-score): -0.089
[6]
  glycan array binding signal (z-score): -0.109
[7]
  glycan array binding signal (z-score): -0.1
[8]
  glycan array binding signal (z-score): 4.51
[9]
  glycan array binding signal (z-score): 8.32
[10]
  glycan array binding signal (z-score): 0.01
[11]
  glycan array binding signal (z-score): -0.202
[12]
  glycan array binding signal (z-score): -0.142
[13]
  glycan array binding signal (z-score): -0.183
[14]
  glycan array binding signal (z-score): 1.83
[15]
  glycan array binding signal (z-score): -0.186
[16]
  glycan array binding signal (z-score): -0.171
[17]
  glycan array binding signal (z-score): -0.164
[18]
  glycan array binding signal (z-score): -0.171
[19]
  glycan array binding signal (z-score): -0.097
[20]
  glycan array binding signal (z-score): -0.183
[21]
  glycan array binding signal (z-score): -0.167
[22]
  glycan array binding signal (z-score): -0.177
[23]
  glycan array binding signal (z-score): -0.19
[24]
  glycan array binding signal (z-score): -0.175

From the supplement of paper PMC8728848
